The text below walks through data of PubChem BioAssay (NCI).

The nature of test [1]: NCI Yeast Anticancer Drug Screen. Data for the rad50 strain (AID 155).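 Also: 0% = growth of vehicle-only cultures of the same strain.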 The note with it: S. cerevisiae rad50 strain growth inhibition; at 50.0 µM; hits give high values. In outline: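 Vehicle-treated cultures provide the reference for the growth inhibition reported for compound-exposed, repair-deficient yeast.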
Test [2] can be described thus: NCI Yeast Anticancer Drug Screen. Data for the mec2-1 strain (AID 157). To be noted: S. cerevisiae mec2-1 strain, at 50.0 µM, hits give high values. In short, it runs like this: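 Mutant yeast (mec2-1) grown with compound; growth inhibition relative to vehicle control reported.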
Test [3] in a line: NCI Yeast Anticancer Drug Screen. Data for the sgs1 mgt1 strain (AID 161).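 Also: 0% = growth of cultures given vehicle only.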 To be noted: S. cerevisiae sgs1 mgt1 strain, at 50.0 µM, hits give high values. In outline: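 Yeast cells carrying a defined DNA-repair defect were exposed to test compounds. Growth inhibition was measured relative to vehicle-treated controls.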
A short description of test [4]: NCI Yeast Anticancer Drug Screen. Data for the cln2 rad14 strain (AID 165).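 Also: 0% = growth equal to vehicle treated cultures.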 The note with it: S. cerevisiae cln2 rad14 strain, at 50.0 µM, hits give high values. In outline:
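Readout is yeast growth inhibition versus vehicle-treated controls, using a strain with cln2 and rad14 alterations exposed to compound.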

The nature of test [5]: NCI Yeast Anticancer Drug Screen. Data for the bub3 strain (AID 167). The note with it: S. cerevisiae bub3 mutant strain, at 50.0 µM, hits give high values. In short, it runs like this: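 Mutant yeast screening strain plus compound; vehicle-treated cultures serve as the 0% inhibition reference.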
Test [6] is described as follows: NCI Yeast Anticancer Drug Screen. Data for the mlh1 rad18 strain (AID 175). To be noted: S. cerevisiae mlh1 rad18 strain growth inhibition; at 50.0 µM; hits give high values. In outline: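 Genetically defined yeast (DNA repair-deficient) exposed to compounds; growth inhibition determined relative to vehicle.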

Compounds without any hit were thinned out: in the full panel of roughly 79,000, 15% have a hit. A number with no mark means an inactive call. Active and inactive are the calls of the source. Rule as the data show it: active = growth inhibition above about 70%; inactive = the rest.

As for `N#C/C(=C/c1cccc(Oc2ccccc2)c1)c1ccccc1`, the growth inhibition in test [1] is 11.7%; in test [2] it was -28.2%; in test [3], -0.55%; in test [4], -1.5%; in test [5] it was -23.1%; in test [6], -14.4%.

For `O=C(CCl)NCCc1ccccc1`, the growth inhibition in test [1] is 17.5%; in test [2], 5.6%; in test [3], -0.4%; in test [4], 12.8%; in test [5], 24.8%; in test [6], 1.1%.

Regarding `CCCCCCc1cc2c(C)c(C)c(=O)oc2cc1OCCCOc1cc2oc(=O)c(C)c(C)c2cc1CCCCCC`, the growth inhibition in test [1] is -17.9%; in test [2], -24.9%; in test [3] it was -12.5%; in test [4], 35.5%; in test [5] it was -11.8%; in test [6] it was -46.3%.

As to `CCOc1ncc(C(O)c2ccco2)c(OCC)n1` (stereo unspecified), the growth inhibition in test [1] was -0.85%; in test [2], 5.85%; in test [3] it was 5.7%; in test [4], -47.8%; in test [5], 3.15%; in test [6] it was -8%.

As for `C[C@H](CCc1nc(C#N)c(N)o1)[C@H]1CC[C@H]2[C@@H]3[C@@H](O)CC4C[C@@H](O)CC[C@]4(C)[C@H]3C[C@@H](O)[C@]12C` (stereo partly specified), the growth inhibition in test [1] is 26.4%; in test [2], 9.8%; in test [3], 10.7%; in test [4] it was 9.55%; in test [5], -9.1%; in test [6], -2.85%.

Take `CC1OC(OC2C(Oc3cc(O)c4c(c3)O[C@H](c3ccc(O)cc3)CC4=O)OC(CO)C(O)C2O)C(O)C(O)C1O` (stereo partly specified): the growth inhibition is 5.65% in test [1]; -12% in test [2]; -5.65% in test [3]; -3.6% in test [4]; -0.1% in test [5]; -46.2% in test [6].

With `O=C1Nc2cc([N+](=O)[O-])c(Br)cc2C1=O`, the growth inhibition in test [1] was 22.1%; in test [2], 27.4%; in test [3], 0.7%; in test [4] it was 14.9%; in test [5], 5.8%; in test [6], 12.1%.

With `O=C1NN2CCCN=C2c2ncccc21`, the growth inhibition in test [1] was 15.2%; in test [2] it was 2.1%; in test [3], 8.1%; in test [4] it was 17.1%; in test [5], 2.7%; in test [6] it was 20.8%.

Regarding `N#Cc1c(-c2ccccc2)cn2c1[nH]c(=O)c1ccccc12`, the growth inhibition in test [1] was 4%; in test [2] it was -6.65%; in test [3] it was 11.2%; in test [4], 5.45%; in test [5], -17.9%; in test [6], 1.05%.

Turning to `CCOc1ccccc1/C=C/C(=O)O`, the growth inhibition was 4.6% in test [1]; -9.7% in test [2]; -11.8% in test [3]; -19% in test [4]; -22.1% in test [5]; -21.4% in test [6].

Regarding `CC(=O)OC1CC23CCC(=O)C2(CC3)C1` (stereo unspecified), the growth inhibition is 19.9% in test [1]; -5.8% in test [2]; 1.85% in test [3]; -30.1% in test [4]; 8.3% in test [5]; -11% in test [6].

With `CCc1c(CNc2ccc(Cl)c(Cl)c2)ccc2nc(N)nc(N)c12`, the growth inhibition in test [1] is 90.7% (active); in test [2], 92.2% (active); in test [3], 91.9% (active); in test [4] it was 90% (active); in test [5], 90.5% (active); in test [6], 89.7% (active).

As for `Brc1ccccn1`, the growth inhibition is 35.5% in test [1]; 11% in test [2]; 6.2% in test [3]; -15.1% in test [4]; 28.3% in test [5]; 22.8% in test [6].

Regarding `CC(C)OC(=O)Oc1ccc(Cl)cc1`, the growth inhibition in test [1] is 6.05%; in test [2], -13.1%; in test [3], 7.4%; in test [4], -46.1%; in test [5], -11.8%; in test [6], 9.8%.

In the case of `CC(=O)OCC1OC(OC(C)=O)C(Nc2ncnc3nc[nH]c23)C(OC(C)=O)C1OC(C)=O` (stereo unspecified), the growth inhibition in test [1] was 28.1%; in test [2], 23.9%; in test [3], 49.9%; in test [4] it was 11.6%; in test [5], 16.5%; in test [6] it was 37.8%.

On to `CC(=O)Nn1cnc(C(=N)C#N)c1N`, for which the growth inhibition in test [1] was -27.1%; in test [2], -6.15%; in test [3] it was -6.15%; in test [4], 11.8%; in test [5], -0.75%; in test [6], -2.95%.

As to `O=C(Nc1ccc(Cl)c(Cl)c1)C(=O)Nn1c(=S)[nH]c2ccccc2c1=O`, the growth inhibition in test [1] was -4.05%; in test [2], -16.4%; in test [3], 2.8%; in test [4], -1.5%; in test [5], -0.8%; in test [6] it was 0.65%.

For the compound `Cc1c(NC(C)C)ccc(NC(C)C)c1C`, the growth inhibition in test [1] was 35.3%; in test [2], 27.6%; in test [3] it was 26.3%; in test [4], 17%; in test [5] it was 25.2%; in test [6], 43.2%.

Consider `CCCOc1ccc(C2=C(c3ccccc3)C(=O)C(c3ccccc3)=C2c2ccccc2)cc1`, for which the growth inhibition in test [1] was 34.2%; in test [2], 15.6%; in test [3], 20.6%; in test [4], 20.2%; in test [5], 2.25%; in test [6], 20.6%.

As for `O=c1[nH]c2nc3ccccc3c(=O)n2/c1=C/c1ccc(Cl)cc1`, the growth inhibition in test [1] is -1.6%; in test [2], 18.2%; in test [3], 43.4%; in test [4] it was 29.6%; in test [5], 14.1%; in test [6], -17.2%.

Regarding `c1ccc(-c2cn3c(nc4ccccc43)c(-c3ccccc3)n2)cc1`, the growth inhibition in test [1] is -44.6%; in test [2], -7.15%; in test [3], -29.1%; in test [4] it was -1.15%; in test [5], -4.3%; in test [6], -41.9%.
